Results reported in PubChem BioAssay (EPA / NIEHS).
Records with an inconclusive call do not appear. Activity calls are given as the source filed them. How the source made its calls, unless noted: active means hit-call score of the fitted dose curve at least 0.9, where 1 is the maximum; inactive means score below 0.9.

Key:
[1] = ATG_TAL_CIS: Attagene CIS-FACTORIAL HepG2 Assay for human TAL Basal Promoter (AID 2282966); conditions: HepG2 Attagene cis-factorial TAL promoter reporter; actives raise or lower the signal;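 further: background control endpoint measuring basal TAL promoter reporter mRNA not a specific factor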
Summary of the method: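 HepG2 cells transiently transfected with multiplexed cis-promoter reporter units, dosed 24 h. Reporter mRNA quantified by RT-PCR, 6-FAM labelling, HpaI digestion and capillary electrophoresis; TAL basal promoter serves as background control, fitted bidirectionally versus DMSO.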

[2] = ATG_TGFb_CIS: Attagene CIS-FACTORIAL HepG2 Assay for human Transforming Growth Factor (TGF) (AID 2282967); conditions: HepG2 Attagene CIS TGFb reporter, mRNA transcription; actives raise or lower the signal
Summary of the method: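 Liver HepG2 line, cis-factorial reporter panel, 24 h dosing. Quantitation: RT-PCR products labeled with 6-FAM, cut with HpaI, resolved by capillary electrophoresis; DMSO-referenced bidirectional analysis.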

[3] = ATG_VDRE_CIS: Attagene CIS-FACTORIAL HepG2 Assay for human Vitamin D Receptor Element (VDRE) (AID 2282968); conditions: HepG2 VDRE cis-reporter transcription, actives raise or lower the signal
Summary of the method: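 Reporter mRNA induction, quantified by capillary electrophoresis of fluorescently labelled RT-PCR products, was read 24 h after dosing HepG2 cells carrying transiently transfected cis-regulated reporter units; gain or loss relative to DMSO.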

[4] = molecular target: X-box-binding protein 1 (Homo sapiens) (UniProt P17861); test: ATG_Xbp1_CIS: Attagene CIS-FACTORIAL HepG2 Assay for human X-box Binding Protein 1 (XBP1) (AID 2282972); conditions: HepG2 XBP1 cis-element reporter, Attagene multiplex; actives raise or lower the signal
Summary of the method: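 HepG2 cells transiently transfected with cis-regulated multiple reporter transcription units; endogenous transcription factor activity measured 24 hours after chemical dosing. Reporter mRNA quantified by RT-PCR, 6-FAM primer extension, HpaI digestion and capillary electrophoresis; bidirectional fitting versus DMSO.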

[5] = molecular target: Oxysterols receptor LXR-alpha (Homo sapiens) (UniProt Q13133); test: ATG_LXRa_TRANS: Attagene TRANS-FACTORIAL HepG2 Assay for human Liver X Receptor alpha (LXRa) (AID 2282980; active means hit-call score of the fitted dose curve at least 0.9, where 1 is the maximum); conditions: HepG2 Attagene TRANS reporter, LXRa transactivation
Summary of the method: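 HepG2 cells transiently transfected with GAL4-UAS reporter units for chimeric NR-Gal4 proteins, exposed to chemicals for 24 h. Reporter mRNA quantified by RT-PCR and capillary electrophoresis; gain of signal fitted relative to DMSO.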

[6] = molecular target: Hepatocyte nuclear factor 4-alpha (Homo sapiens) (UniProt P41235); test: ATG_HNF4a_TRANS: Attagene TRANS-FACTORIAL HepG2 Assay for human Hepatocyte Nuclear Factor 4 alpha (HNF4a) (AID 2282982; active means hit-call score of the fitted dose curve at least 0.9, where 1 is the maximum); conditions: HepG2 HNF4a transactivation reporter, mRNA readout
Summary of the method: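 Readout is fluorescent reporter-transcript fragments resolved by capillary electrophoresis after RT-PCR from HepG2 cells dosed for 24 h. Cells carried transfected GAL4-UAS reporter constructs measuring exogenous NR-GAL4 chimera activity; DMSO served as baseline.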

[7] = ATG_M_06_TRANS: Attagene TRANS-FACTORIAL HepG2 Assay for M06 Transcription Factor (Internal Marker) (AID 2282983; active means hit-call score of the fitted dose curve at least 0.9, where 1 is the maximum;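 further: reporter transcript level by RT-PCR then capillary electrophoresis fluorescence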); conditions: HepG2 Attagene TRANS M06 internal marker reporter
Summary of the method: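 HepG2 cells transiently transfected with GAL4-UAS multiple reporter units, dosed 24 h. Reporter RNA reverse-transcribed, PCR-amplified, 6-FAM-labeled, HpaI-digested and quantified by capillary electrophoresis; this internal-marker signal fitted upward relative to DMSO.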

[8] = ATG_M_32_TRANS: Attagene TRANS-FACTORIAL HepG2 Assay for M32 Transcription Factor (Internal Marker) (AID 2282984; active means hit-call score of the fitted dose curve at least 0.9, where 1 is the maximum); conditions: HepG2 Attagene TRANS M32 internal marker reporter
Summary of the method: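 Measures reporter mRNA induction in human HepG2 liver cells after 24 h chemical treatment. Transcripts from transiently transfected GAL4-UAS reporter units are amplified, fluorescently labelled and sized by capillary electrophoresis; gain of signal relative to DMSO.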

[9] = molecular target: Transcriptional activator Myb (Homo sapiens) (UniProt P10242); test: ATG_Myb_CIS: Attagene CIS-FACTORIAL HepG2 Assay for human Myeloblastosis (Myb) Proto-Oncogene Transcription Factor (AID 2282986); conditions: HepG2 Attagene CIS-FACTORIAL Myb reporter transcription; actives raise or lower the signal
Summary of the method: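 In this HepG2 transient-transfection format, cis-regulated reporter mRNA is quantified 24 h post-dosing by RT-PCR with capillary electrophoresis, fitted bidirectionally to DMSO baseline.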

[10] = molecular target: Nuclear respiratory factor 1 (Homo sapiens) (UniProt Q16656); test: ATG_NRF1_CIS: Attagene CIS-FACTORIAL HepG2 Assay for human Nuclear Respiratory Factor 1 (NRF1) Orphan Gene (AID 2282987); conditions: HepG2 NRF1 cis-element reporter, Attagene multiplex; actives raise or lower the signal
Summary of the method: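 Using DMSO as baseline, gain- or loss-of-signal was fitted for reporter mRNA levels in HepG2 cells transiently transfected with cis-regulated reporter units. Samples were taken 24 h after dosing and read by RT-PCR with capillary electrophoresis.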

[11] = ATG_M_19_TRANS: Attagene TRANS-FACTORIAL HepG2 Assay for M19 Transcription Factor (Internal Marker) (AID 2282974; active means hit-call score of the fitted dose curve at least 0.9, where 1 is the maximum); conditions: HepG2 Attagene TRANS-FACTORIAL M19 internal marker reporter
Summary of the method: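 Using RT-PCR and capillary electrophoresis, reporter mRNA from transiently transfected human HepG2 cells was quantified following 24 h exposure; activity was fitted in the positive direction against DMSO.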

[12] = molecular target: Glucocorticoid receptor (Homo sapiens) (UniProt P04150); test: ATG_GR_TRANS: Attagene TRANS-FACTORIAL HepG2 Assay for human Glucocorticoid Receptor (GR) (AID 2282978; active means hit-call score of the fitted dose curve at least 0.9, where 1 is the maximum;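 further: activators score as hits since higher reporter transcript over DMSO is fitted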); conditions: HepG2 Attagene TRANS GR reporter, mRNA transcription
Summary of the method: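 Exogenous NR-GAL4 fusion activity was assessed through induced GAL4-UAS reporter transcripts in transfected human HepG2 cells, quantified after 24 h by RT-PCR and fluorescent capillary electrophoresis with DMSO as baseline.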

[13] = molecular target: Oxysterols receptor LXR-beta (Homo sapiens) (UniProt P55055); test: ATG_LXRb_TRANS: Attagene TRANS-FACTORIAL HepG2 Assay for human Liver X Receptor beta (LXRb) (AID 2282981; active means hit-call score of the fitted dose curve at least 0.9, where 1 is the maximum); conditions: HepG2 Attagene TRANS GAL4-LXRb reporter, mRNA
Summary of the method: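 Transient transfection HepG2 (multiplexed RTUs, GAL4-UAS); NR-Gal4 chimera; 24 h exposure; RNA → RT-PCR → 6-FAM primer extension → HpaI → CE; increase vs DMSO.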

[14] = molecular target: Nuclear receptor subfamily 4 group A member 2 (Homo sapiens) (UniProt P43354); test: ATG_NURR1_TRANS: Attagene TRANS-FACTORIAL HepG2 Assay for human Nuclear Receptor Related Protein 1 (NURR1) (AID 2282985; active means hit-call score of the fitted dose curve at least 0.9, where 1 is the maximum); conditions: HepG2 Attagene TRANS reporter, mRNA readout
Summary of the method: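 Transient transfection of HepG2, human liver cells, with multiple GAL4-UAS reporter transcription units. Cells dosed 24 h, RNA isolated, reverse-transcribed, PCR-amplified, FAM-labelled, HpaI-digested, sized by capillary electrophoresis. DMSO served as negative control.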

[15] = molecular target: Nuclear receptor subfamily 1 group I member 3 (Homo sapiens) (UniProt Q14994); test: ATG_CAR_TRANS: Attagene TRANS-FACTORIAL HepG2 Assay for human Constitutive Androstane Receptor (CAR) (AID 2282969; active means hit-call score of the fitted dose curve at least 0.9, where 1 is the maximum;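 further: activators raise reporter mRNA above DMSO so AC50 marks induction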); conditions: HepG2 Attagene TRANS-FACTORIAL CAR reporter
Summary of the method: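 Readout is reporter mRNA induction, quantified by fluorescent primer extension and capillary electrophoresis after RT-PCR. Cells were HepG2 transiently carrying chimeric NR-Gal4 constructs with GAL4-UAS reporters, treated for 24 h; activity scored upward from DMSO.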

[16] = molecular target: Estrogen receptor (Homo sapiens) (UniProt P03372); test: ATG_ERa_TRANS: Attagene TRANS-FACTORIAL HepG2 Assay for human Estrogen Receptor alpha (ERa) (AID 2282970; active means hit-call score of the fitted dose curve at least 0.9, where 1 is the maximum); conditions: HepG2 Attagene TRANS ERa GAL4 reporter, mRNA
Summary of the method: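 HepG2 cells transiently transfected with multiplexed GAL4-UAS reporter units read out chimeric NR-Gal4 activity. After 24 h compound exposure, reporter mRNA was quantified by RT-PCR, 6-FAM labeling, HpaI digestion and capillary electrophoresis, relative to DMSO.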

[17] = molecular target: Steroid hormone receptor ERR1 (Homo sapiens) (UniProt P11474); test: ATG_ERRa_TRANS: Attagene TRANS-FACTORIAL HepG2 Assay for human Estrogen-Related Receptor alpha (ERRa) (AID 2282971; active means hit-call score of the fitted dose curve at least 0.9, where 1 is the maximum); conditions: HepG2 Attagene TRANS reporter, ERRa transactivation
Summary of the method: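 HepG2 cells transiently transfected with GAL4-UAS reporter units and chimeric NR-Gal4 constructs; after 24 hour compound incubation, reporter mRNA quantified by RT-PCR, fluorescent labelling and capillary electrophoresis, gain of signal versus DMSO.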

[18] = ATG_GAL4_TRANS: Attagene TRANS-FACTORIAL HepG2 Assay for GAL4 (Internal Marker) (AID 2282976; active means hit-call score of the fitted dose curve at least 0.9, where 1 is the maximum); conditions: HepG2 Attagene TRANS GAL4 internal marker reporter
Summary of the method: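 Background-control readout: GAL4-UAS reporter transcript in transiently transfected HepG2 cells after 24 h compound exposure. Measured by RT-PCR, 6-FAM primer extension, HpaI digest and capillary electrophoresis; gain-of-signal fit versus DMSO.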

[19] = molecular target: Estrogen-related receptor gamma (Homo sapiens) (UniProt P62508); test: ATG_ERRg_TRANS: Attagene TRANS-FACTORIAL HepG2 Assay for human Estrogen-Related Receptor gamma (ERRg) (AID 2282977; active means hit-call score of the fitted dose curve at least 0.9, where 1 is the maximum;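 further: hits increase reporter signal over DMSO so potencies reflect activators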); conditions: HepG2 Attagene TRANS reporter, ERRg transactivation
Summary of the method: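 Transfect HepG2 with multiple GAL4-UAS reporter transcription units; dose chemicals 24 h; isolate RNA, reverse-transcribe with oligo(dT), PCR-amplify, label with 6-FAM, digest with HpaI; size fragments by capillary electrophoresis. DMSO serves as negative control.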

[20] = molecular target: Bile acid receptor (Homo sapiens) (UniProt Q96RI1); test: ATG_FXR_TRANS: Attagene TRANS-FACTORIAL HepG2 Assay for Farnesoid X Receptor (FXR) (AID 2282979; active means hit-call score of the fitted dose curve at least 0.9, where 1 is the maximum;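 further: hits raise reporter mRNA above DMSO so AC50 marks FXR activation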); conditions: HepG2 Attagene TRANS FXR-GAL4 reporter transcription
Summary of the method: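 HepG2 cells were transiently transfected with GAL4-UAS reporters driven by chimeric NR-Gal4 proteins and dosed for 24 h. Reporter mRNA was quantified by RT-PCR, fluorescent labelling, HpaI digestion and capillary electrophoresis, with gain of signal scored versus DMSO.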

Measured: AC50

Sequence of Nuclear respiratory factor 1 (Homo sapiens) (Q16656 whole entry, looked up): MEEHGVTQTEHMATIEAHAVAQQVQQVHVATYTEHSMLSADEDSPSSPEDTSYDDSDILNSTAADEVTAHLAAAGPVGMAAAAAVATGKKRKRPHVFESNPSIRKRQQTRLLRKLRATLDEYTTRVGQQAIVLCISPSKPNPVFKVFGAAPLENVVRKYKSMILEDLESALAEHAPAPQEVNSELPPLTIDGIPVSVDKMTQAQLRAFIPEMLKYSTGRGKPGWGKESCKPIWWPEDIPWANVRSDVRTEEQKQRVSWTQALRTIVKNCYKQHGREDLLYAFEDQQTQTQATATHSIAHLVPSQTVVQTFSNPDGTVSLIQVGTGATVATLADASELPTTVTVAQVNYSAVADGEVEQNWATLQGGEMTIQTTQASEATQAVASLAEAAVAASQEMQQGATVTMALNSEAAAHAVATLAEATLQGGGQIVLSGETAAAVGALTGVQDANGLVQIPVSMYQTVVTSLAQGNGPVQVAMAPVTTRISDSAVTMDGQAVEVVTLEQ
Sequence of Glucocorticoid receptor (Homo sapiens) (P04150 whole entry, looked up, the tested form may be a part): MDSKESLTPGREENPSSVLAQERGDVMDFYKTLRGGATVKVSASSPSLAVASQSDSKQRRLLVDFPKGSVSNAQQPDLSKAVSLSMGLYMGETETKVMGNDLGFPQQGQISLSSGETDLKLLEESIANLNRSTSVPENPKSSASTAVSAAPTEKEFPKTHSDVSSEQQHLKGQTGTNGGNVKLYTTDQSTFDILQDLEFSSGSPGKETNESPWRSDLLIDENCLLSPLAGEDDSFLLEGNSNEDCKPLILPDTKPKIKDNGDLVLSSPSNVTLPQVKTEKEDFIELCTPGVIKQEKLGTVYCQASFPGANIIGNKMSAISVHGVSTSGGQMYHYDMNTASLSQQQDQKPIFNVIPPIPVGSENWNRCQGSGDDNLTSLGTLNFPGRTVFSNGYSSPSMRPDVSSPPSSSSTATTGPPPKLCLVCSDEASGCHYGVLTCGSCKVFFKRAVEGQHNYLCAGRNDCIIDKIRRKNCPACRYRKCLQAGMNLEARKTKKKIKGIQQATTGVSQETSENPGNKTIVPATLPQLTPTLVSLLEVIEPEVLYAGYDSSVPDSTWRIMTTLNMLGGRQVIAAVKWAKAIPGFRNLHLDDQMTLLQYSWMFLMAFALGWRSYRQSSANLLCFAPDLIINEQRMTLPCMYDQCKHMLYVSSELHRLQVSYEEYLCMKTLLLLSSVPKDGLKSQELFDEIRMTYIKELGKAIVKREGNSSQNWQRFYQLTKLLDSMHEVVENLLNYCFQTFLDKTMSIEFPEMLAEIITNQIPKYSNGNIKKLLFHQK
Sequence of Transcriptional activator Myb (Homo sapiens) (P10242 whole entry, looked up): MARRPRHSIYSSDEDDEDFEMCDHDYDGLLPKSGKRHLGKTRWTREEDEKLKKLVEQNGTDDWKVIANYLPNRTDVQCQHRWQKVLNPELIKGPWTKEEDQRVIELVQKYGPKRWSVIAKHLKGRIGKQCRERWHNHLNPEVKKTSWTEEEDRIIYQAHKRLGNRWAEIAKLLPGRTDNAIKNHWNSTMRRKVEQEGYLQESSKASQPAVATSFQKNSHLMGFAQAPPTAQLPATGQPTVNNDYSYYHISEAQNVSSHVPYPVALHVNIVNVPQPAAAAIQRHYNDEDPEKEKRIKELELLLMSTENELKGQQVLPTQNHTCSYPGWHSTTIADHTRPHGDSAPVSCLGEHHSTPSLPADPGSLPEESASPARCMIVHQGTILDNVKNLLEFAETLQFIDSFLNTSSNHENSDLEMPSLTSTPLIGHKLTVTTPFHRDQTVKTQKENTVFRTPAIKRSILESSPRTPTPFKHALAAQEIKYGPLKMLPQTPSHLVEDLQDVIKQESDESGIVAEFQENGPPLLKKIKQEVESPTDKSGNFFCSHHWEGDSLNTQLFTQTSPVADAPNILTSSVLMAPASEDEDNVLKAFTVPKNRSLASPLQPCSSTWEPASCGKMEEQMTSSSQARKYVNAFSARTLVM
Sequence of Oxysterols receptor LXR-alpha (Homo sapiens) (Q13133 whole entry, looked up, the tested form may be a part): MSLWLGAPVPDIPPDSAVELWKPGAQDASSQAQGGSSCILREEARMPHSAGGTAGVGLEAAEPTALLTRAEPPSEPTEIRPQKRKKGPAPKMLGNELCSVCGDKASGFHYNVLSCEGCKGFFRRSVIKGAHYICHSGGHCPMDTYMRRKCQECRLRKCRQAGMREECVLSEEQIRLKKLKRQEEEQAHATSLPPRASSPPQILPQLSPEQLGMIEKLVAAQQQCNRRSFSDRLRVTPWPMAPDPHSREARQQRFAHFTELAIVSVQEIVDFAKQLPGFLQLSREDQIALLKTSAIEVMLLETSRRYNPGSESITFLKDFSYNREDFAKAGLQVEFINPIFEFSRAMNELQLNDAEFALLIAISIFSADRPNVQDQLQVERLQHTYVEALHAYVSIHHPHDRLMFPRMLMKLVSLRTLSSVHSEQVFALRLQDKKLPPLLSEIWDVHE
Sequence of Hepatocyte nuclear factor 4-alpha (Homo sapiens) (P41235 whole entry, looked up, the tested form may be a part): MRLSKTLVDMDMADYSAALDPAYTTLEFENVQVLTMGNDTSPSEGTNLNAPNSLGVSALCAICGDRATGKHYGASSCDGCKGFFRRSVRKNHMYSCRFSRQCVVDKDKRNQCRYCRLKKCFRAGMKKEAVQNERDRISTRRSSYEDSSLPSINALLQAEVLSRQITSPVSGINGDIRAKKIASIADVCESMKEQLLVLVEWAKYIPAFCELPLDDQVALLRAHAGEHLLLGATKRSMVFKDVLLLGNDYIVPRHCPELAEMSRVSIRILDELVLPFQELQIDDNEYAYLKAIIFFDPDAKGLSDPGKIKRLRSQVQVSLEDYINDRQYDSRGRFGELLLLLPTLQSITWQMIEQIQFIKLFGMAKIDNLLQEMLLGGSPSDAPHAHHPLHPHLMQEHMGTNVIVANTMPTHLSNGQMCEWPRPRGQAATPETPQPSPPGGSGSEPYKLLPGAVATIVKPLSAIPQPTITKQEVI
Sequence of X-box-binding protein 1 (Homo sapiens) (P17861 whole entry, looked up): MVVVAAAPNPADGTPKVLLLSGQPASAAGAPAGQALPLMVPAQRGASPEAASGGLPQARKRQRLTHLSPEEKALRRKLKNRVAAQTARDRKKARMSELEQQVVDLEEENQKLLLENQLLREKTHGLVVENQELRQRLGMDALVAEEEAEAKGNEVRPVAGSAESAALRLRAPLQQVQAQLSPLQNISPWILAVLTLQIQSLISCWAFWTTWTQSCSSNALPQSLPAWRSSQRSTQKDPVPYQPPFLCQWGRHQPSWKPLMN
Sequence of Estrogen-related receptor gamma (Homo sapiens) (P62508 whole entry, looked up, the tested form may be a part): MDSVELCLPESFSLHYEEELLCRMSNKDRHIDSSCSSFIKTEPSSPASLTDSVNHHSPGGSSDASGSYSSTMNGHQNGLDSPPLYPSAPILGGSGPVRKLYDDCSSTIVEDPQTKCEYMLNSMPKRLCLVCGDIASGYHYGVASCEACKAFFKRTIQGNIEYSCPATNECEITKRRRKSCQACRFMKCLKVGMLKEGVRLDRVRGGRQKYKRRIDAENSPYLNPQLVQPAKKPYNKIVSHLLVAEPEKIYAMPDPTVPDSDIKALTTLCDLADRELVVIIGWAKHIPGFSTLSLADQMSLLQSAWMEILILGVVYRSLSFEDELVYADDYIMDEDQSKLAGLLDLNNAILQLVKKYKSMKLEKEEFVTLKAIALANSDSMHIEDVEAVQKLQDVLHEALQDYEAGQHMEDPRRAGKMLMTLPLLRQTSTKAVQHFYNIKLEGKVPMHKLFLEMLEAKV
Sequence of Nuclear receptor subfamily 4 group A member 2 (Homo sapiens) (P43354 whole entry, looked up, the tested form may be a part): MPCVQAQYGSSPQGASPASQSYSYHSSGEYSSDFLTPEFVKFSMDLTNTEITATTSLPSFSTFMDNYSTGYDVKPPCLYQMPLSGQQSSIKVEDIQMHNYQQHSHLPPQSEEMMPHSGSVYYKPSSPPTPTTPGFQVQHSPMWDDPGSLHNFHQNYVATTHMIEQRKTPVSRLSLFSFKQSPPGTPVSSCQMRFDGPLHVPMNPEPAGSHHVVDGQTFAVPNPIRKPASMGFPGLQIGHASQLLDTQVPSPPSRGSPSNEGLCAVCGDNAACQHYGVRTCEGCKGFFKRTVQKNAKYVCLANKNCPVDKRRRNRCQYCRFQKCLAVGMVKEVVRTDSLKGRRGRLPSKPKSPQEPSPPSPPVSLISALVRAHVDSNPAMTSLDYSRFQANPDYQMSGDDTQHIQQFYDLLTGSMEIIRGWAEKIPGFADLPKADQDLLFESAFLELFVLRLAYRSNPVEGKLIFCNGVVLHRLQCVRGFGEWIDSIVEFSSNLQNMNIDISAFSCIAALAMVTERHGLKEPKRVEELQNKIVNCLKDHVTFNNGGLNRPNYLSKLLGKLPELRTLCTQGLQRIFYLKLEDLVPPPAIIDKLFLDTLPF
Sequence of Oxysterols receptor LXR-beta (Homo sapiens) (P55055 whole entry, looked up, the tested form may be a part): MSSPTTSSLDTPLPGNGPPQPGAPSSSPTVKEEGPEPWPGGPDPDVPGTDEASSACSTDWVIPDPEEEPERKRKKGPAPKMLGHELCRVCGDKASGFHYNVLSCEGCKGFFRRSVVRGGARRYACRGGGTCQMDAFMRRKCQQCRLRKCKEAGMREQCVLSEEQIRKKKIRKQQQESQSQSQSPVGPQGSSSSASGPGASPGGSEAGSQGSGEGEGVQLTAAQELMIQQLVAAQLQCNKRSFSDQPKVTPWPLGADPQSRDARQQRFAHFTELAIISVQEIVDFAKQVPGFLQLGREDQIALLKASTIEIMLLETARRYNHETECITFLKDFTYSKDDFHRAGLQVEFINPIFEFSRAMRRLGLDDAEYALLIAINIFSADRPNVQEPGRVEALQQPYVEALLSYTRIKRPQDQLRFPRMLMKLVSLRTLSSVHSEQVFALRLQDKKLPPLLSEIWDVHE
Sequence of Nuclear receptor subfamily 1 group I member 3 (Homo sapiens) (Q14994 whole entry, looked up, the tested form may be a part): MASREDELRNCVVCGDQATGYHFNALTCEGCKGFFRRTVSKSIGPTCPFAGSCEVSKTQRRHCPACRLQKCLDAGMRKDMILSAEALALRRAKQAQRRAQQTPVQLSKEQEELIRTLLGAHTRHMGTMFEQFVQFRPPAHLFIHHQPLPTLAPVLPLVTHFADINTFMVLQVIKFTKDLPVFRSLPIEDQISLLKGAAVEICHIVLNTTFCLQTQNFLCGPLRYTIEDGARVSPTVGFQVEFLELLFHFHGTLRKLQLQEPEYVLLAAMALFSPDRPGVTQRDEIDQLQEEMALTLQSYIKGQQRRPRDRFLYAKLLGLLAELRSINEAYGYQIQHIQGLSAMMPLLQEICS

CCCCCCCCCCCCCCCC[n+]1ccccc1
active: [2] 45.8 µM | [3] 3.87 µM | [6] 19.8 µM | [10] 14.7 µM
inactive: [1] | [4] | [5] | [7] | [8] | [9]

Cc1cccc(N)n1
inactive: [1] | [2] | [3] | [4] | [11] | [7] | [9] | [10]

Cc1cc(C)c(C)cc1C
inactive: [1] | [2] | [3] | [4] | [11] | [6] | [8] | [9] | [10]

CC1(C)O[C@@H]2C[C@H]3[C@@H]4C[C@H](F)C5=CC(=O)CC[C@]5(C)[C@H]4[C@@H](O)C[C@]3(C)[C@]2(C(=O)CO)O1
inactive: [1] | [2] | [3] | [4] | [5] | [13] | [7] | [8] | [14] | [9] | [10]
active: [12] 0.0728 µM

CCCCCCOC(=O)C(C)CC (stereo not drawn)
inactive: [1] | [2] | [15] | [16] | [17] | [4] | [11] | [18] | [19] | [12] | [20] | [5] | [6] | [8] | [9] | [10]

C=C(C)C(=O)OCCOc1ccccc1
inactive: [1] | [2] | [3] | [4] | [18] | [19] | [12] | [6] | [7] | [14] | [10]

CC(C)=CC1CC(C)CCO1 (stereo not drawn)
inactive: [1] | [2] | [3] | [4] | [7] | [9] | [10]

C[Si](C)(CCCN)O[Si](C)(C)CCCN
inactive: [1] | [2] | [3] | [4] | [18] | [13] | [7] | [8] | [9] | [10]
